# Results taken from PubChem BioAssay AID1347074 (Center for Chemical Genomics, University of Michigan, 2019).
# Screen size: about 47,000 compounds; about 2,800 (6%) were called active. The sample holds actives, similar compounds and a random draw of the others, so the mix is not that of the screen. Unmarked numbers belong to inactive results. Cut-off read from the data, not from the text of the source: active = z-score above about 3 (passing the limit was not always enough); inactive = the rest.
# Target: Endoribonuclease Dicer (Homo sapiens) (UniProt Q9UPY3)
# Assay: Dicer cleavage of pre-miR-21 blockers – biochemical, cat-ELCCA, chemiluminescence, primary screen (AID 1347074);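 note: plate controls were vehicle for no effect and no enzyme for full effect; higher signal means more uncleaved substrate so more Dicer inhibition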
# Conditions: cat-ELCCA pre-miR-21 Dicer processing, at 25 µM, active compounds read high
# Chain of Endoribonuclease Dicer (Homo sapiens) (Q9UPY3 whole entry, looked up): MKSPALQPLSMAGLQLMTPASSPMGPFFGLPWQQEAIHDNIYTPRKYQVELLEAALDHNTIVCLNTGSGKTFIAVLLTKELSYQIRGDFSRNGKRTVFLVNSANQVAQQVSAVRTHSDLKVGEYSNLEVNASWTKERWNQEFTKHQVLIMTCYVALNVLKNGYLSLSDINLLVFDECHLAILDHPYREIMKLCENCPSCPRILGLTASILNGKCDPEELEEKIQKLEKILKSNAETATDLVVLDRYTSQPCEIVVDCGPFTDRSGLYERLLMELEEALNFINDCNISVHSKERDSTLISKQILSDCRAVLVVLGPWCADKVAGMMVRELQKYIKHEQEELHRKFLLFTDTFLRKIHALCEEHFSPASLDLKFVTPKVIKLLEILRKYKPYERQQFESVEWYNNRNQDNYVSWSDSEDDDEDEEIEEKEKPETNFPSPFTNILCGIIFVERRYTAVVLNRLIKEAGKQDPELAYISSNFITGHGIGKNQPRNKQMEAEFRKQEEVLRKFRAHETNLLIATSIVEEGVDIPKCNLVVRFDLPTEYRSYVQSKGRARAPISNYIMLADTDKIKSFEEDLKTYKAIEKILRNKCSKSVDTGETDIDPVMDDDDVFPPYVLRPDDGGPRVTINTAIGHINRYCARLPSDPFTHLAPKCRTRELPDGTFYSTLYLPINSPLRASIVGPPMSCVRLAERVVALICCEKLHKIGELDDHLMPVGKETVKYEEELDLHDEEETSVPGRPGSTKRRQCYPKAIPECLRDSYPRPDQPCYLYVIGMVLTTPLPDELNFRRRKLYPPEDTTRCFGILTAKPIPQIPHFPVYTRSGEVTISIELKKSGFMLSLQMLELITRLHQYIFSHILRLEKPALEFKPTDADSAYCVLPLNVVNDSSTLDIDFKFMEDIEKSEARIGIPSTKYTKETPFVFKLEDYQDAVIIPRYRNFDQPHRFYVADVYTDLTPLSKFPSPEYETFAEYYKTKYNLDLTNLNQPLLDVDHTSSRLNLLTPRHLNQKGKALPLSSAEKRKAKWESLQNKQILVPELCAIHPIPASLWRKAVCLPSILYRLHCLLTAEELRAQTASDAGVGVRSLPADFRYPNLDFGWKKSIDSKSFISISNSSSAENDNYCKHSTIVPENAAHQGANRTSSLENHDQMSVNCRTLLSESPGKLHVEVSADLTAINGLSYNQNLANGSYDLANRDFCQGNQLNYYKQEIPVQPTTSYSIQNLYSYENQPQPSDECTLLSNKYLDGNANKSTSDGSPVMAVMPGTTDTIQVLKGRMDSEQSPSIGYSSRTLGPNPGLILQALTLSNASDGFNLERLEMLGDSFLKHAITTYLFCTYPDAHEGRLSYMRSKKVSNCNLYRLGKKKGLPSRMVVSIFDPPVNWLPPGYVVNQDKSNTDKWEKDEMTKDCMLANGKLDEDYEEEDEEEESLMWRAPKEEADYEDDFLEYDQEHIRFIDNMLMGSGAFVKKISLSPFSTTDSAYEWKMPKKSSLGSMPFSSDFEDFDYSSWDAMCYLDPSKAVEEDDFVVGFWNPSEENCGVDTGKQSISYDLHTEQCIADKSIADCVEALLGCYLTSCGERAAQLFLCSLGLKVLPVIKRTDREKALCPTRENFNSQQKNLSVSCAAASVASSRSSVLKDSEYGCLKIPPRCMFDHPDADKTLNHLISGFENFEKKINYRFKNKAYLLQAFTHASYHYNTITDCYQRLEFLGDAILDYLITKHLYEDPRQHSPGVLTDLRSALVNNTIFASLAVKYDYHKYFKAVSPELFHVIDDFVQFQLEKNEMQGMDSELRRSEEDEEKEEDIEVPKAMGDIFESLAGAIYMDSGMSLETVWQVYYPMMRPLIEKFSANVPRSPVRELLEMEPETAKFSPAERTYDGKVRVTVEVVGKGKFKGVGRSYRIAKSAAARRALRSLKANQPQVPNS
row,Structure (SMILES),z-score
1,O=C1C2=C(Nc3[nH]c(=O)[nH]c(=O)c3C2c2ccc(F)cc2)c2ccccc21 (stereo not given),-3.54
2,Oc1c(C(Nc2ccccn2)c2ccncc2)ccc2cccnc12 (stereo not given),1.37
3,COc1ccc(O)c(C2=NN3C(C2)c2cc(Cl)ccc2OC3c2cccnc2)c1 (stereo not given),-1.34
4,COc1ccc(S(=O)(=O)N(C(=O)c2ccncc2)c2ccc3oc(=O)sc3c2)cc1OC,3.3 (active)
5,O=C(NC(=O)c1c(F)cccc1F)Nc1ccc(Br)cc1F,0.21
6,COc1cccc(CNCc2ccc3c(c2)OCO3)c1,0.54
7,O=c1oc2cc(S(=O)(=O)N3CCCCC3)ccc2c2ccc(S(=O)(=O)N3CCCCC3)cc12,1.67
8,CCCCc1ccc(S(N)(=O)=O)cc1,-0.91
9,c1ccc(-c2oc3ncn4nc(-c5ccccn5)nc4c3c2-c2ccccc2)cc1,-0.36
10,c1ccc2c(-c3csc(-c4ccc5c(c4)OCCO5)n3)csc2c1,-0.77
11,O=C(Cn1nnc(-c2ccccc2Oc2ccc(Cl)cc2Cl)n1)NNC(=S)Nc1ccccc1C(F)(F)F,4.43 (active)
12,O=C1Nc2ccc(S(=O)(=O)Nc3ccc4oc(=O)sc4c3)c3cccc1c23,1.49
13,CSc1sc(C(=O)Nc2ccc(Cl)cc2)c2c1S(=O)(=O)N(C)c1ccccc1-2,-0.3
14,COc1cccc(C2Nc3ccccc3-c3cc(C)nn32)c1O (stereo not given),-0.43
15,c1ccc2[nH]c(NCCN3CCOCC3)nc2c1,-0.76
16,COc1ccc(-c2oc3ncnc(NCCCO)c3c2-c2ccc(OC)cc2)cc1,0.89
17,Cc1nc(-c2ccc(C(F)(F)F)cc2)[nH]c(=O)c1Oc1ccc(Cl)cc1Cl,0.23
18,c1ccc(Nc2nc(-c3ccncc3)cs2)nc1,2.79
19,Cc1cc(O)cc(C)c1/C=C1\NC(=O)NC1=O,0.4
20,O=C1c2ccccc2C(=O)C1c1ccccc1F,20.4 (active)
21,Cn1nc(-c2ccc(Cl)cc2)[nH]c1=O,-1.42
22,c1ccc(NCc2ccc3c(c2)OCO3)nc1,-1.56
23,Cc1[nH]nc(NCc2ccccc2)c1[N+](=O)[O-],-1.14
24,Cn1c(Oc2ccccc2Br)nc2c1c(=O)n(Cc1ccccc1)c(=O)n2C,5.58 (active)
25,COc1cccc(CNC2CS(=O)(=O)CC2O)c1 (stereo not given),0.5

row,Structure (SMILES),z-score
1,CCc1ncc(C(O)c2ccccc2)n1C (stereo not given),-0.48
2,COc1ccc(C2N3CC4(C)CN2CC(C)(C3)C4)cc1 (stereo not given),1.02
3,Cc1cc(C)cc(Oc2coc3cc(OCC(=O)OC(C)C)ccc3c2=O)c1,0.93
4,COc1c(Br)cc([N+](=O)[O-])c(OC)c1C(N)=O,-0.32
5,CCc1ccc(C2c3c(oc4ccc(C)cc4c3=O)C(=O)N2c2nccs2)cc1 (stereo not given),0.49
6,CCOC(=O)C1=C(c2ccccc2)Nc2nc3ccccc3n2C1c1ccc(O)c(OCC)c1 (stereo not given),-6.05
7,O=C(O)c1ccc(NS(=O)(=O)c2cccc3nsnc23)cc1,1.86
8,Cc1nc(-n2cccc2)sc1C(=O)N/N=C/c1ccc(Cl)cc1,0.46
9,CC1CC(=O)Nc2ccccc2N1C(=O)Nc1cccc(Cl)c1Cl (stereo not given),-0.93
10,Cc1cc(C)nc(N2CCN(c3ncnc4sc5c(c34)CCCC5)CC2)n1,5.88
11,CSC(=Nc1cc(C(F)(F)F)cc(C(F)(F)F)c1)N1CCCCC1,5.99 (active)
12,O=C(O)CC(CC(=O)Oc1ccccc1N1CCCCC1)c1ccccc1 (stereo not given),4.46 (active)
13,Cc1ccc(-c2nnc(NCc3ccccc3)c3ccccc23)cc1S(=O)(=O)N1CCOCC1,3.46 (active)
14,CC1=C(C(=O)Nc2ccccc2)C(c2cccs2)C(C#N)=C(SCC(=O)O)N1 (stereo not given),0.54
15,COC(=O)C1=C(c2ccccc2)C(c2ccccc2)=C(C(=O)OC)C1=O,3.2 (active)
16,O=C(CSc1nnc(-c2ccco2)c(-c2ccco2)n1)Nc1ccc(Br)cc1,-1.71
17,Cc1ccc(-c2ccc3c4ccccc4c(C(=O)C(F)(F)F)c-3o2)cc1,-0.14
18,Clc1ccc(-c2csc(N/N=C\c3ccn[nH]3)n2)cc1,0.61
19,CC(C)NC(=S)N/N=C/c1ccn[nH]1,3.01 (active)
20,CC1=C(C(=O)OCC2CCCO2)C(c2ccc(-c3ccccc3)cc2)C2=C(CCCC2=O)N1 (stereo not given),1.9
21,O=C(NC(=S)Nc1nc(-c2ccc(Cl)cc2)cs1)C1CC1,1.34
22,O=C(c1cccnc1)N(c1cc2sc(=O)oc2c2ccccc12)S(=O)(=O)c1ccccc1,-2.86
23,COc1ccc(CN2CCN(Cc3ccccc3OC)CC2)cc1Br,3.53 (active)
24,Cc1ccc(/C(O)=C2\C(=O)C(=O)N(CCCN3CCOCC3)C2c2ccc(C)cc2)cc1 (stereo not given),0.47
25,O=C(c1cccn1-c1ccc(F)cc1)C(F)(F)F,-0.2

row,Structure (SMILES),z-score
1,CC(=Nc1ccccc1)c1nc(-c2ccccc2)oc1O,1.37
2,CC1(C)SC2C(NC(=O)COc3ccccc3)C(=O)N2C1C(=O)O (stereo not given),1.11
3,CC(C)(C)NC(=O)NCCCN1CCOCC1,0.22
4,O=C(O)CSCC(=O)Nc1ccccc1Sc1ncnc2cc(-c3ccccc3)sc12,-0.26
5,Cc1onc(-c2c(Cl)cccc2Cl)c1C(=O)NN(C)c1ccc([N+](=O)[O-])cn1,0.9
6,O=C1CC(Cc2ccc(Cl)cc2)C(=O)N1c1ccccc1 (stereo not given),0.01
7,CC(=O)N1[C@@H](c2ccc(C)cc2)SC(C)(C)[C@@H]1C(=O)O,4.5 (active)
8,O=C1CC(c2nc3ccccc3n2Cc2ccc(F)cc2)CN1c1ccccc1 (stereo not given),5.55 (active)
9,COc1ccccc1C(=O)CC1(O)C(=O)Nc2ccc(Cl)cc21 (stereo not given),6.27
10,Cc1ccc2nsnc2c1S(=O)(=O)N1CCCC1C(=O)O (stereo not given),-1.03
11,COc1ccc(-n2cnc3cc(NCc4ccco4)ccc32)cc1,6.39 (active)
12,COCCCNC(=S)N/N=C/c1ccccc1Cl,-0.35
13,COc1ccc(C2CC(=O)C3=C(C2)Nc2ccccc2NC3c2cccc(Cl)c2)cc1 (stereo not given),2.07
14,Oc1c(Cl)cc(Cl)c(Cl)c1Cc1c(O)c(Cl)cc(Cl)c1Cl,13.8 (active)
15,CN([C@H]1CCN2CCc3ccccc3C2C1)S(C)(=O)=O (stereo not given in full),3.92 (active)
16,COCCCn1c2c(c(=O)[nH]c1=O)C(c1ccc(C(=O)O)cc1)C1=C(N2)c2ccccc2C1=O (stereo not given),-1.05
17,O=C(Nc1cccc2ncccc12)c1sc2ccccc2c1Cl,0.23
18,COCc1cc(C)nc(Nc2ccc(C)cc2)c1C#N,-0.19
19,COc1ccc(COC(=O)C2=C(C)NC3=C(C(=O)CCC3)C2c2ccc(Br)cc2)cc1 (stereo not given),0.32
20,O=C1COCC(=O)N1c1ccc2c(c1)OCO2,3.01 (active)
21,Cc1c(Br)c([N+](=O)[O-])nn1CC(=O)NCCCn1ccnc1,-0.68
22,C=CCOc1cccc(C2c3c(oc4ccccc4c3=O)C(=O)N2c2ccc(C)cn2)c1 (stereo not given),0.54
23,CCn1c(C(O)c2ccc(C(C)C)cc2)nc2ccccc21 (stereo not given),1.03
24,C=C1c2c(Cl)ccc(O)c2C(O)=C2C(=O)[C@]3(O)C(O)=C(C(N)=O)C(=O)[C@@H](N(C)C)[C@@H]3[C@@H](O)C12 (stereo not given in full),15.5 (active)
25,c1ccc(C2=Nc3cccc4cccc(c34)N2)cc1,-0.61

row,Structure (SMILES),z-score
1,CCOC(=O)N/N=C/c1ccccc1Cl,-1.05
2,COc1ccc(C(=O)COc2cc3c(C(=O)OC(C)C)c(C)oc3cc2Br)cc1,0.17
3,CC(C)N1CNc2nc3ccccc3n2C1,1.6
4,Cc1cc(NC(=O)Nc2ccccc2)n(-c2ccccc2)n1,-0.46
5,CN1c2ccc(Cl)cc2C(C)(C)C12C=Nc1c(ccc3ccccc13)O2 (stereo not given),-0.52
6,CCc1nc(-c2ccc(-c3ccccc3)nc2OC)no1,0.85
7,CCOC(=O)C(Nc1cccc(Cl)c1)C(=O)OCC,-1.26
8,O=C1c2oc3ccccc3c(=O)c2C(c2cccc(O)c2)N1Cc1ccccc1 (stereo not given),0.58
9,CCOC(=O)c1ccc(NCN2C(=O)c3ccccc3C2=O)cc1,0.49
10,CCOc1ccc(/C(O)=C2\C(=O)C(=O)N(c3nccs3)C2c2ccc(F)cc2)cc1 (stereo not given),0.2
11,Cc1nn(-c2ccc(N3CCOCC3)nn2)c(=O)c2ccccc12,-0.81
12,CCN1C(=O)C2(/C(=C(/O)c3ccccc3)C(=O)C(=O)N2CCCOC)c2ccccc21 (stereo not given),3.53 (active)
13,COC(=O)c1ccccc1-c1c2ccc(=O)cc-2oc2cc(O)ccc12,7.57 (active)
14,c1ccc(CN2CCN(Cc3cn[nH]c3-c3ccccc3)CC2)cc1,-2.57
15,Cc1ccc(C2CC(C(F)(F)F)n3ncc(C(=O)N(C)Cc4cn(C)nc4C)c3N2)cc1 (stereo not given),-1.27
16,Cc1ccc(S(=O)(=O)NC(=O)Nc2nc(-c3ccc(F)c(F)c3)cs2)cc1,-0.18
17,CCCc1n(CC(O)COc2ccc(C)cc2)c2ccccc2[n+]1C (stereo not given),-0.91
18,COc1cc(C2C3=C(CC(C)(C)CC3=O)NC3=C2C(=O)CC(C)(C)C3)ccc1O,1.78
19,CCOC(=O)C1=C(C)NC2=C(C(=O)c3ccccc32)C1c1ccc(OC(=O)c2ccccc2)cc1 (stereo not given),-1.18
20,Clc1ccc(Cn2c(-c3ccco3)nc3ccccc32)cc1,2.46
21,O=c1c(-c2ccccc2)coc2cc(O)ccc12,3.37 (active)
22,O=C1C(=O)N(CCCn2ccnc2)C(c2ccncc2)/C1=C(\O)c1ccc(Cl)cc1 (stereo not given),1.19
23,Cc1[nH]c2ccccc2c1C1(O)C(=O)Nc2ccccc21 (stereo not given),0.91
24,Cc1[nH]nc2oc(=O)c([N+](=O)[O-])c(C)c12,-1.74
25,COc1cc(/C=C2/N=C(c3ccccc3)N(C)C2=O)cc(OC)c1OC,2.54
